Compound activity as filed in PubChem BioAssay.
Compounds with a hit are over-represented: about 3.6% of the library has one in this group of screens.
Pf apPOL block = Pf-apPOL DNA polymerase inhibition; Recombinant Pf-apPOL, molecular beacon fluorescence, 1.5 h; inhibition, % at 10 µM; 210,000 tested, 0.25% active
mHTT CaM bind = mHTT-calmodulin interaction abrogation | P42858 | AlphaScreen His-mHTT/GST-CaM binding, luminescence | inhibition, % at 15 µM | 190,000 tested, 3.6% active | AID 1671202
Hits are given with their value. Cut-off read from the data, not from the text of the source: active = inhibition above about 50%; inactive = the rest.

How did O=C(Nc1ccc(-c2nc3cccnc3s2)cc1)c1ccccc1Cl do in these assays?
Pf apPOL block: inactive; mHTT CaM bind: inactive

What do the screens show for `Cc1cccc(CNC(=O)c2nn(C)c3c2CN(C(=O)c2ccc(Cl)cc2)CC3)c1`?
Pf apPOL block: inactive; mHTT CaM bind: 64

How did COc1ccc(Br)c(/C=C/c2ccc3cccc(O)c3n2)c1 do in these assays?
Pf apPOL block: inactive; mHTT CaM bind: 65

How did Cc1ccc(NC(=O)CCS(=O)(=O)c2ccc(Br)cc2)nc1 do in these assays?
Pf apPOL block: inactive; mHTT CaM bind: inactive

How did Cn1cc(-c2nc(C(=O)NCc3cccc(F)c3)cs2)c2cccnc21 do in these assays?
Pf apPOL block: inactive; mHTT CaM bind: 91

How did COc1ccc(-c2nnc(NC(=O)CN3C(=O)c4ccccc4C3=O)o2)c(OC)c1 do in these assays?
Pf apPOL block: inactive; mHTT CaM bind: 52

What do the screens show for `O=C(NCCN1CCOCC1)c1cccc(C2CCCN(C(=O)Nc3ccccc3)C2)c1` (stereo not drawn)?
Pf apPOL block: inactive; mHTT CaM bind: inactive

How did CCOc1ccccc1S(=O)(=O)N1CCc2nc(NC(=O)c3cnccn3)sc2C1 do in these assays?
Pf apPOL block: inactive; mHTT CaM bind: 50

What do the screens show for `CCc1nnc(NC(=O)CSc2ncccn2)s1`?
Pf apPOL block: inactive; mHTT CaM bind: inactive

What do the screens show for `COc1cccc(CN2CCc3c(cc(C(=O)Nc4cccc(C)c4C)n3C)C2)c1`?
Pf apPOL block: inactive; mHTT CaM bind: inactive

What do the screens show for `CCN(Cc1ccccc1)Cc1ccccc1[N+](=O)[O-]`?
Pf apPOL block: inactive; mHTT CaM bind: inactive

What do the screens show for `CC1=CC(=O)C=CC1=NC(=NS(=O)(=O)c1ccc(C)cc1)c1ccccc1`?
Pf apPOL block: inactive; mHTT CaM bind: 58

What do the screens show for `O=C(CN1C(=O)C(c2ccccc2)=NC12CCCCCC2)Nc1ccccc1`?
Pf apPOL block: inactive; mHTT CaM bind: inactive

Results for CC(C)(C)Sc1ccc(SC(C)(C)C)s1 ?
mHTT CaM bind: inactive

How did CC1CCCN(C(=O)c2cc3c(n2C)CCN(Cc2ccc(F)cc2)C3)C1 (stereo not drawn) do in these assays?
Pf apPOL block: inactive; mHTT CaM bind: 58.2

What do the screens show for `CCN1c2ccccc2C(=O)NC12CCN(C(=O)NCc1ccc(F)cc1)CC2`?
Pf apPOL block: inactive; mHTT CaM bind: inactive

How did COc1ccc(OC)c2[nH]c(=O)c(CCNC(=O)c3cccc(C(F)(F)F)c3)cc12 do in these assays?
Pf apPOL block: inactive; mHTT CaM bind: inactive

How did CN(C1CC1)S(=O)(=O)c1ccc(C(=O)Nc2ccc(S(C)(=O)=O)cc2)cc1 do in these assays?
Pf apPOL block: inactive; mHTT CaM bind: inactive

Results for Cc1noc(-c2ccc(=O)n(C(C)C(=O)NCc3cccs3)c2)n1 (stereo not drawn) ?
Pf apPOL block: inactive; mHTT CaM bind: inactive

How did COc1ccccc1C1=NN(C(=O)CN2CCCCC2C)C(c2ccc(C)cc2)C1 (stereo not drawn) do in these assays?
Pf apPOL block: inactive; mHTT CaM bind: 72

How did O=[N+]([O-])c1ccc(-c2nnn(CNc3ccccc3)n2)cc1 do in these assays?
Pf apPOL block: inactive; mHTT CaM bind: 53.0

What do the screens show for `CC(C)c1nc(-n2cccc2)sc1C(=O)NC1CC1`?
Pf apPOL block: inactive; mHTT CaM bind: inactive

What do the screens show for `CCc1ccccc1N(CC(=O)Nc1ccccc1C(=O)NC(C)C)S(C)(=O)=O`?
Pf apPOL block: inactive; mHTT CaM bind: inactive

How did COc1cccc(/C=C2/C(=O)N(c3ccc(Cl)c(Cl)c3)N=C2C)c1O do in these assays?
Pf apPOL block: inactive; mHTT CaM bind: 60

What do the screens show for `Fc1ccc(Nc2nc(Cl)nc(Cl)n2)c(F)c1`?
mHTT CaM bind: inactive

How did CCOC1=NN(c2ccc([N+](=O)[O-])cc2)C(=O)/C1=C/c1ccccc1OC do in these assays?
Pf apPOL block: inactive; mHTT CaM bind: inactive

How did COc1cccc(NS(=O)(=O)c2cccc3cccnc23)c1 do in these assays?
Pf apPOL block: inactive; mHTT CaM bind: inactive

What do the screens show for `O=[N+]([O-])c1ccc(C2Nc3ccccc3-c3nc4ccccc4n32)cc1` (stereo not drawn)?
Pf apPOL block: inactive; mHTT CaM bind: 54.0

What do the screens show for `CCOc1ccccc1C(=O)N1CCc2cc(OC)c(OC)cc2C1COc1ccc(OC)cc1` (stereo not drawn)?
Pf apPOL block: inactive; mHTT CaM bind: inactive

What do the screens show for `O=C(Nc1nc(-c2ccco2)cs1)c1csc(-c2cnccn2)n1`?
Pf apPOL block: 76; mHTT CaM bind: inactive

What do the screens show for `Fc1ccc(C2C3=C(Nc4ncnn42)c2ccccc2OC3c2cccc(F)c2)cc1` (stereo not drawn)?
Pf apPOL block: inactive; mHTT CaM bind: inactive

How did COc1ccc2c(c1)C(c1ccc3c(c1)OCO3)CC(=O)O2 (stereo not drawn) do in these assays?
Pf apPOL block: inactive; mHTT CaM bind: inactive

Results for CCn1nc(C)c2ccn(CC(=O)NC3CC3)c(=O)c21 ?
Pf apPOL block: inactive; mHTT CaM bind: inactive

Results for CCN1c2cc(C(=O)NCc3cccc(Cl)c3)ccc2C(=O)N2CCCCC21 (stereo not drawn) ?
Pf apPOL block: inactive; mHTT CaM bind: inactive

How did O=C(C1CCCCC1)N1CCCC(c2ccnc(Nc3cccc(F)c3)n2)C1 (stereo not drawn) do in these assays?
Pf apPOL block: inactive; mHTT CaM bind: 72

Results for Cc1ccc(S(=O)(=O)c2cc3c(=O)n4ccccc4nc3n(CCN3CCOCC3)c2=N)cc1 ?
Pf apPOL block: inactive; mHTT CaM bind: inactive
